Assay outcomes deposited in PubChem BioAssay by National Center for Advancing Translational Sciences (NCATS).
Rows were chosen to be rich in hits. Some 18% of all compounds tested hit in one or more screens of this group.
DT40 TDP1 CPT = growth inhibition of DT40 Tdp1-/-;hTDP1 cells with camptothecin (screen for TDP1 inhibitors); chicken DT40 Tdp1-/-;hTDP1 cells + 20 nM CPT, ATP luminescence, 48 h; Potency, µM (top dose mostly 46.2 µM), for the others: at the top dose activity change, negative = growth inhibition, most hits filed as inhibitors; 12% of 420,000 active; AID 686979; further: nearly all actives have a fitted effect of over 55% in size
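Cell growth measured by CellTiter-Glo luminescence after a minimum 48 h, 37 C compound exposure with 20 nM CPT in Tdp1-knockout DT40 cells stably expressing hTDP1, seeded 400/well; qHTS titration format.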
PLK1 PBD block = blocks phosphopeptide binding to human PLK1 polo-box domain | P53350 | Plk1 PBD binding of FITC phosphopeptide, fluorescence polarization | Potency, µM, for inactives: max response, negative = inhibition, actives largely listed as inhibitors | 2.8% of 360,000 active; further: series mostly up to about 57 µM; nearly all actives have a fitted effect of over 65% in size
VDR inh = vitamin D3 receptor (human) inhibition | AID 504847 | Potency, µM, without a hit: max response, negative = inhibition, most hits filed as inhibitors | VDR-SRC2-3 peptide fluorescence polarization, 2 h | 0.93% of 400,000 active
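Compounds are added to VDR with labelled SRC2-3 coactivator peptide and held 2 h at room temperature. Inhibition of the VDR–peptide interaction is then read as a change in fluorescence polarization.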
TDP1 cell noCPT = qHTS for Inhibitors of human tyrosyl-DNA phosphodiesterase 1 (TDP1): qHTS in cells in absence of CPT; DT40 Tdp1-/- hTDP1 cells, no CPT, ATP luminescence, 48 h; 15% of 420,000 active; Potency, µM (highest dose often 46.2 µM), inactives show top-dose activity change, negative = growth inhibition, most hits filed as inhibitors; further: nearly all actives have a fitted effect of over 55% in size
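Readout: luminescence from CellTiter-Glo after 30 min in the dark at RT. Cells: DT40 Tdp1-/- with stable hTDP1, 400/well. Exposure: compounds alone, ≥48 hr, 37 °C.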
TDP1 inh = TDP1 (human) enzyme inhibition; Q9NUW8; 0.28% of 350,000 active; recombinant TDP1, AlphaScreen DNA substrate cleavage; AID 485290; Potency, µM (highest dose often 130 µM), for inactives: at the highest dose activity change, negative = inhibition, most hits filed as inhibitors; further: nearly all actives have a fitted effect of over 40% in size
Target sequence (Q9NUW8 whole entry, looked up): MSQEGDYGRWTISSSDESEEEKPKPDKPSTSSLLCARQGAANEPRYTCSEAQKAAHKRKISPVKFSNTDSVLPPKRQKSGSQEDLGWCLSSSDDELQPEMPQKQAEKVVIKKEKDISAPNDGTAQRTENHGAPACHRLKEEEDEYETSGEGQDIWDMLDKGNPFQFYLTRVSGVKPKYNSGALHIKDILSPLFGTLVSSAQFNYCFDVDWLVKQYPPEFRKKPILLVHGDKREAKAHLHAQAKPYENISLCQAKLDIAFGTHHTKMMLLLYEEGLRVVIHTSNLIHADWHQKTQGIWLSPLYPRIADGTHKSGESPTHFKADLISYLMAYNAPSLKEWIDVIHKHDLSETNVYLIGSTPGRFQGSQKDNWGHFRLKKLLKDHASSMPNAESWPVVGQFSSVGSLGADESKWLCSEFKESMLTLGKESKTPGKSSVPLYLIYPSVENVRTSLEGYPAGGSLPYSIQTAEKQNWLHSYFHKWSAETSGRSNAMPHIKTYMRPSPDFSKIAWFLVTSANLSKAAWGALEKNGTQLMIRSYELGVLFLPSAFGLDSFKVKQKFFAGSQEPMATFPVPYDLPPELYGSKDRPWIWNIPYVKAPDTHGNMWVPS
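E. coli-derived human Tdp1, 1 nM final. Cpd preinc 15 min RT; substrate 15 nM final, 5 min RT; AS bead mix 10 ug/ml final, 10 min RT. Signal loss = tyrosine-FITC cleavage. No-enzyme wells = max signal.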
GCN5L2 inh = inhibitors of human GCN5L2 histone acetyltransferase. Q92830. GCN5L2 HAT assay, ThioGlo1 CoA-SH fluorescence. Potency, µM (top dose mostly 58.9 µM), for inactives: at the highest dose activity change, negative = inhibition, hits mostly inhibitors. 0.21% of 390,000 active. AID 504327
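Free CoA generated was detected with ThioGlo1 (50uM) fluorescence at Ex340nm/Em540nm, read immediately and after 20 min at room temperature. Enzyme, 20 nM in HEPES pH 7.5 buffer, saw compounds 15 min before adding 75uM H3(1-25) peptide and 70uM acetyl-CoA.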
* = called active by the depositor; ? = inconclusive; . = not tested or not shown; ! = repeats disagree; [ ] = another dose, or the depositor's remark. The call rests on the fitted dose curve; in most records, active means well fitted curve in the direction sought with a large enough effect; inconclusive means small, poorly fitted or top-dose-only effect, or another doubt; inactive means no such curve, though single readings can be large; an effect the other way counts as inactive or inconclusive. On the % scale 0 is the no-effect control and ±100 the full control effect; potency means the concentration at half of the fitted maximal effect.

SMILES	DT40 TDP1 CPT	PLK1 PBD block	VDR inh	TDP1 cell noCPT	TDP1 inh	GCN5L2 inh
CN(c1cc2c(c3c1ccn3C)C1CCC2O1)C1CCCCC1 (stereo not drawn)	?	4%	.	?	.	.
COc1cccc(CNC(=O)c2nnn(CC(=O)Nc3ccc(Br)cc3)c2N)c1	10µM*	-16%	-4%	5.2µM*	-6%	-7%
CCCCN(CCCC)CC(O)c1cc(Cl)cc2c1-c1ccc(Cl)cc1/C2=C/c1ccc(Cl)cc1 (stereo not drawn)	3%	.	6%	-18%	.	-18%
COc1cc2c(cc1NC(=O)CSc1nccn1C)oc1ccccc12	?	-8%	-11%	18µM*	0%	-5%
CN(CC(=O)Nc1cccc(F)c1)CC(=O)Nc1cccc(S(=O)(=O)N2CCCCCC2)c1	16µM*	-5%	-4%	16µM*	4%	-12%
COc1ccc(CNC(=O)c2ccc3c(c2)CCN3S(=O)(=O)c2ccccc2)cc1	12µM*	.	11%	18µM*	2%	-10%
O=C(CC1N=C2c3ccccc3N=C(SCc3ccccc3F)N2C1=O)NCCc1ccccc1 (stereo not drawn)	21µM*	.	14%	21µM*	3%	-7%
CC1CC(C)CN(S(=O)(=O)c2ccc3c(c2)CC(C)N3C(=O)C2CCC2)C1 (stereo not drawn)	23µM*	-10%	8%	15µM*	0%	?
CCn1c(=O)n(CC)c2cc(S(=O)(=O)N3CCc4ccccc43)ccc21	13µM*	-7%	4%	18µM*	3%	-3%
CCOc1[nH]c(/N=C/c2ccc(OC)cc2)c(C#N)c1C#N	-29%	.	-31%	-11%	1%	.
O=C(NCc1ccccc1)C1c2ccccc2OCC(=O)N1CC(F)(F)F (stereo not drawn)	5%	2%	.	-16%	.	.
COC(=O)[C@]12CCCCC=C1N(Cc1ccco1)C(=O)[C@H](CC(=O)N1CCN(C(=O)c3ccco3)CC1)C2	-29%	-8%	.	?	.	.
CCOC(=O)SC1=N/C(=C\c2ccc(N(C)C)cc2)C(=O)S1	-23%	-13%	-2%	-14%	9%	-8%
Cc1ccc[n+](C(C)C(=O)c2ccc(-c3ccccc3)cc2)c1 (stereo not drawn)	4.1µM*	-3%	6%	5.2µM*	0%	2%
CC(CNC(=O)C1CCN(S(=O)(=O)c2ccc3c(ccn3C)c2)CC1)c1ccccc1 (stereo not drawn)	-23%	.	-2%	-4%	-2%	3%
CCN(C(=O)C1CCN(c2nc(-c3ccc(OC)cc3)no2)CC1)c1ccc(OC)cc1	?	2%	5%	16µM*	.	1%
COc1ccc(CCNC(=O)Cn2ccc3cc(S(=O)(=O)N4CCCC4)ccc32)cc1OC	0%	1%	-7%	1%	3%	-3%
COc1ccc(-c2nc3ccccc3c(=O)n2CCOc2ccccc2C)cc1	?	4%	-9%	18µM*	-6%	1%
CC(C)C(=O)Nc1cccc(COc2cccc(CN(Cc3ccccc3)C(=O)OC(C)(C)C)c2)c1	?	-5%	1%	?	.	.
CCC(CC)c1ncc[nH]1	-5%	-8%	-29%	-13%	.	-10%
Nc1nnn(CC(=O)N/N=C/c2cccc(Cl)c2)n1	8%	-3%	-11%	1%	.	-1%
COc1cc(OC)c(C=NNC(=S)NC23CC4CC(CC(C4)C2)C3)c(OC)c1	6.5µM*	9%	-1%	6.5µM*	.	.
CN1CCN(CCCNC(=O)c2cc3c(-c4ccc(Cl)cc4)nn(C)c3s2)CC1	6%	0%	-2%	?	1%	-9%
COc1ccc(-n2nc3c(=O)[nH][nH]c3cc2=O)cc1	?	-4%	-18%	-10%	45µM*	-10%
O=C(O)c1ccc(-c2ccccc2C(F)(F)F)o1	-3%	4%	15%	-7%	0%	-14%
SMILES	DT40 TDP1 CPT	PLK1 PBD block	VDR inh	TDP1 cell noCPT	TDP1 inh	GCN5L2 inh
CC(=O)Nc1ccc(NC(=O)c2ccc(-c3ccnn3C)c3ccoc23)cc1	?	-12%	.	?	.	.
CC1C(c2ccccc2)=Nn2c(=O)n(-c3ccccc3)c(=O)n21 (stereo not drawn)	?	4%	.	23µM*	.	.
CC(C)c1c(C(=O)NCC2(N3CCOCC3)CCCC2)cnn1-c1nccc(-c2cccs2)n1	1%[9.04 µM]	.	.	-18%	.	.
Cc1ccc(N=C2C(=O)Nc3c(C)cccc32)cc1	-5%	-2%	-22%	-22%	7%	-2%
CCOC(=O)c1ccc(NC(=O)c2oc3c(c2C)-c2nn(Cc4ccccc4Cl)cc2CC3)cc1	21µM*	.	1%	21µM*	-5%	-6%
CCCN1CCc2[nH]c(=S)[nH]c(=O)c2C1	-1%	-6%	-9%	-33%	3%	2%
Cc1c(Br)c(O)c(Br)c(O)c1/C=N/n1c(-c2ccccc2)n[nH]c1=S	8%	3µM*	?	-17%	.	-5%
Cn1c(O)c(N=NC(=S)Nc2ccccc2F)c2cc(S(=O)(=O)N3CCOCC3)ccc21	5.2µM*	-6%	9%	5.8µM*	9%	-3%
CC1(Cc2ccccc2Cl)C(=O)Nc2c(Cl)ccc(Cl)c21 (stereo not drawn)	?	5%	.	?	.	.
Cc1ccc(NC(=O)c2ccc(COc3ccccc3Cl)o2)cc1	?	.	1%	?	-5%	-7%
c1ccc(CN2CCN(c3nc(-c4ccccc4)nc(-n4ccnc4)n3)CC2)cc1	16µM*	-3%	5%	18µM*	6%	-2%
C=C[C@H](CC(C)C)N(Cc1ccccc1)S(=O)(=O)N(Cc1ccc(OC)cc1)[C@H](C=C)CC(C)C	?	1%	-13%	13µM*	0%	-11%
COc1ccc(CCN2CC(C(=O)OCc3ccccc3Cl)CC2=O)cc1OC (stereo not drawn)	16%	-2%	-11%	-29%	.	.
COc1ccc(NS(=O)(=O)c2ccc(-n3cccn3)cc2)cc1OC	5.8µM*	.	-5%	4.6µM*	-4%	1%
